Records with an inconclusive call do not appear. Activity calls are given as the source filed them. Calls come from the whole dose curve; as a rule, active = well fitted inhibition curve with a large enough effect; inconclusive = small, poorly fitted or top-dose-only effect; inactive = flat fitted curve, though single readings scatter.
% is set by controls: 0 for no effect and ±100 for the full control effect; potency is the fitted concentration of half-maximal effect.

This assay can be described thus: Primary qHTS for inhibitors of nuclear receptor binding SET domain protein 2 (NSD2) in an isogenic RCH-ACV NSD2 p.E1099K mutant (9B) (AID 1645876). Note: nearly all actives have a fitted effect of over 70% in size. To be noted: RCH-ACV (leukaemia line) NSD2 E1099K (9B) viability, CellTiter-Glo, 72 h; series mostly up to 44.9 µM; activity change, negative = viability loss: at the top concentration.
`C#Cc1ccc(-c2ccccc2F)cc1`: the “activity change, negative = viability loss” value was -2.17% (inactive).

Regarding `O=C(COCCOCCOCC(=O)Nc1c(I)cc(I)c(C(=O)O)c1I)Nc1c(I)cc(I)c(C(=O)O)c1I`, the result was inactive.

Take `CCCCCCCCCCCCCC[N+](C)(C)C`: the Potency is 237 nM (active).

Regarding `CC(C)(C)C(=O)OCOC(=O)C1N2C(=O)CC2S(=O)(=O)C1(C)C` (configuration not stated), the “activity change, negative = viability loss” value is -7.39% (inactive).

As for `Cc1[nH]cnc1-c1ccc(Cl)cc1`, the “activity change, negative = viability loss” value was -0.676% (inactive).

In the case of `O=C(O)Cn1c(=O)n(Cc2ccc(Br)cc2F)c(=O)c2ccc(Cl)cc21`, the “activity change, negative = viability loss” value was -9.88% (inactive).

As for `O=C(Oc1ccccc1)c1cccc(C(=O)Oc2ccccc2)c1`, the “activity change, negative = viability loss” value is 7% [at 91.9 µM] (inactive).

As to `CCOC(=O)C(O)c1ccccc1` (configuration not stated), the “activity change, negative = viability loss” value is -6.2% (inactive).

In the case of `Brc1ccccc1-c1ccccc1`, the “activity change, negative = viability loss” value was 9.89% [at 91.9 µM] (inactive).

As for `CC(COc1ccccc1)NN` (configuration not stated), the “activity change, negative = viability loss” value was -10.2% (inactive).

As for `CCOc1c(N2CCOCC2)cnn(C)c1=O`, the compound was called inactive.

On to `CC(C)(C)C(O)/C=C/c1ccc2c(c1)OCO2` (configuration not stated), for which the “activity change, negative = viability loss” value is -5.51% (inactive).

As to `Nc1nnnn1-c1ccccc1`, the call was inactive.

As to `Cc1ccc(-c2ccccc2C#N)cc1`, the “activity change, negative = viability loss” value was -21.6% (inactive).

As for `COC(=O)CCCCC(CCSS/C(CCO)=C(\C)N(C=O)Cc1cnc(C)nc1N)SC(C)=O` (configuration not stated), the “activity change, negative = viability loss” value was -5.89% (inactive).

As to `COC(=O)c1cc(Cl)ccc1NS(=O)(=O)C(F)(F)F`, the outcome was inactive.

In the case of `C/C(=N\O)[C@@H](C)NCC(C)(C)CN[C@H](C)/C(C)=N/O`, the “activity change, negative = viability loss” value is -15.4% (inactive).

Regarding `CCOc1ccccc1OCC1CNCCO1` (configuration not stated), the result was inactive.

For the compound `CCN(CC)CC(=O)Oc1ccc(NC(C)=O)cc1`, the outcome was inactive.

Take `COC(=O)c1cc(S(N)(=O)=O)ccc1OC`: the “activity change, negative = viability loss” value is 0.891% (inactive).

On to `CC1(C)S[C@@H]2[C@H](NC(=O)C(c3ccccc3)S(=O)(=O)O)C(=O)N2[C@H]1C(=O)O` (some centres not stated), for which the “activity change, negative = viability loss” value is -11.2% (inactive).

Regarding `Nc1nc(=O)n([C@@H]2O[C@H](CO)[C@@H](O)[C@@H]2F)cc1I`, the Potency was 1680 nM (active).

These data come from PubChem BioAssay (NCATS).
